# Experimental data as given in PubChem BioAssay (Tox21).
# Records with an inconclusive call do not appear. Where a call stands in place of a potency, no number is given. The source made the active and inactive calls. Unless noted, calls come from the whole dose curve; as a rule, active = well fitted cell-killing curve with a large enough effect in the repeat runs; inconclusive = weak or mixed curves, or effect the other way; inactive = flat fitted curve, though single readings scatter.
# Test system: not listed separately
# Assay: qHTS assay to identify small molecule that activate the aryl hydrocarbon receptor (AhR) signaling pathway - cell viability counter screen (AID 743086);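 note: HepG2 liver cells carrying the AhR DRE luciferase reporter; nearly all actives have a fitted effect of over 45% in size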
# Details: HepG2-AhR-luc viability, CellTiter-Fluor, 24 h; series mostly up to 70.3 µM
# In short: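 HepG2-AhR-luc (HG2L7.5c1) cells, 4000/well, were preincubated 5 h at 37C, exposed to compound in qHTS format for 24 hr at 37C, then given CellTiter-Fluor for 30 min; viability was read as fluorescence in the reporter wells.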
row,SMILES,Potency
1,CN1Cc2c(N)cccc2C(c2ccccc2)C1 (centres undefined),inactive
2,OCCOCCOCCOCCOCCO,inactive
3,Nc1nc(N)c2nc(-c3ccccc3)c(N)nc2n1,inactive
4,CC/C(C)=N/O,inactive
5,CCOC(=O)CC(=O)OCC,inactive
6,C=C(C)CC(C)(C)C,inactive
7,NC1CCCCC1N (centres undefined),inactive
8,O=c1n(CCCN2CCN(c3cccc(Cl)c3)CC2)nc2ccccn12,inactive
9,COC(=O)/C=C\C(=O)OC,inactive
10,O=C(NCC1CCCCN1)c1cc(OCC(F)(F)F)ccc1OCC(F)(F)F (centres undefined),inactive
11,Brc1ccc(Oc2ccc(Br)cc2)cc1,inactive

# Biological target: Peroxisome proliferator-activated receptor gamma (Homo sapiens) (UniProt P37231)
# Assay: qHTS assay to identify small molecule agonists of the peroxisome proliferator-activated receptor gamma (PPARg) signaling pathway (AID 743094; active = well fitted activation curve with a large enough effect in the signal ratio in the repeat runs, not every such curve was filed as active; the % refers to the signal ratio; note: potency is the fitted concentration of half-maximal effect)
# Details: HEK293H PPARg-UAS-bla, beta-lactamase FRET ratio, 17 h; series mostly up to 57 µM
# In short: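 Compounds dissolved in DMSO were added to PPARg UAS-bla HEK293H cells for 17 h at 37C, and reporter expression was quantified by fluorescence intensity after 1 h with LiveBLAzer B/G FRET substrate.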
# Sequence of Peroxisome proliferator-activated receptor gamma (Homo sapiens) (P37231 whole entry, looked up): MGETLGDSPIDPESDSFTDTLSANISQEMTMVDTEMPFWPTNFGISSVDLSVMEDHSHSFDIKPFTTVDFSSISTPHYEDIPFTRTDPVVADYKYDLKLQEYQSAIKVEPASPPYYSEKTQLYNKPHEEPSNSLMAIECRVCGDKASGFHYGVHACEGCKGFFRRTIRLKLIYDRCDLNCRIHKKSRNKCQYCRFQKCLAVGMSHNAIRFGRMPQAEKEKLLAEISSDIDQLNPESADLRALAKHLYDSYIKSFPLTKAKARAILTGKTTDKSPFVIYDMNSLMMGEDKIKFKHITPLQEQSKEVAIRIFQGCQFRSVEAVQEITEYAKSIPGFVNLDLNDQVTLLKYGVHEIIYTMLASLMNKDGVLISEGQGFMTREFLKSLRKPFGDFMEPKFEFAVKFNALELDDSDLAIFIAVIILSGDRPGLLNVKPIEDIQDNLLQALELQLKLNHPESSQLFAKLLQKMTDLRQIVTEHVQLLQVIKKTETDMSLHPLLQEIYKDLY
row,SMILES,Potency
1,CC(=O)OC/C=C(\C)CCC=C(C)C,inactive
2,COc1c2ccoc2cc2oc(=O)ccc12,inactive
3,CO[Si](CCCNCCN)(OC)OC,inactive
4,CCCOCC(C)O (centres undefined),inactive
5,O=Cc1ccc(CO)o1,inactive
6,COc1ccc2cc3[n+](cc2c1OC)CCc1cc2c(cc1-3)OCO2,inactive
7,OC1CCCCC1,inactive
8,Nc1nc(N)c2nc(-c3ccccc3)c(N)nc2n1,23.9 µM (active)
9,CC(O)CNCC(C)O (centres undefined),inactive
10,O=[N+]([O-])c1cc(C(F)(F)F)ccc1Cl,inactive
11,CC(C)=CCC/C(C)=C/C=O,inactive
12,CCCCCC(C)=O,inactive
13,CCCCCCCCCCCCCC(=O)O,inactive
14,CCCN(CCC)C(=O)SCC,inactive
15,O=[N+]([O-])c1ccccc1C(F)(F)F,inactive
16,O=C(O)C1=NN(c2ccc(S(=O)(=O)O)cc2)C(=O)C1,inactive
17,Cc1cc(C)c(O)c(C)c1,inactive
18,CN=C(NC#N)NCCSCc1nc[nH]c1C,inactive
